Measurements taken from the supplement of paper PMC10849652.
The full data set covers some 8,800 targets. This sample favours those with a hit. About 0.5% of all pairs of compound and target were hits.

Each target was assayed with CN1CCc2c(c3ccccc3n2Cc2ccc(C(=O)NO)cc2)C1 [Tubastatin A] (assay: log2 fold change, soluble protein after heating vs DMSO (PISA); higher = thermal stabilisation; K562 lysate, 10 uM; active = over 0.2 and 3.5 SD of the protein, either way, in both replicates (recomputed)).
Procedure, shortened: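 The values are log-two fold changes in thermal stability compared with solvent controls and come from duplicates. They were obtained by TMTpro 16plex LC-MS/MS, with channel sums equalised, on the supernatant after 21,000xg for 90 min. That supernatant came from crude K562 extract at 1 mg/mL protein treated with 10 μM compound for 30 min, heated for 3 min across 48°C-58°C, pooled and brought to 0.5% NP-40 at 4°C.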

UniProt Q9NQW6, sequence (Q9NQW6 whole entry, looked up): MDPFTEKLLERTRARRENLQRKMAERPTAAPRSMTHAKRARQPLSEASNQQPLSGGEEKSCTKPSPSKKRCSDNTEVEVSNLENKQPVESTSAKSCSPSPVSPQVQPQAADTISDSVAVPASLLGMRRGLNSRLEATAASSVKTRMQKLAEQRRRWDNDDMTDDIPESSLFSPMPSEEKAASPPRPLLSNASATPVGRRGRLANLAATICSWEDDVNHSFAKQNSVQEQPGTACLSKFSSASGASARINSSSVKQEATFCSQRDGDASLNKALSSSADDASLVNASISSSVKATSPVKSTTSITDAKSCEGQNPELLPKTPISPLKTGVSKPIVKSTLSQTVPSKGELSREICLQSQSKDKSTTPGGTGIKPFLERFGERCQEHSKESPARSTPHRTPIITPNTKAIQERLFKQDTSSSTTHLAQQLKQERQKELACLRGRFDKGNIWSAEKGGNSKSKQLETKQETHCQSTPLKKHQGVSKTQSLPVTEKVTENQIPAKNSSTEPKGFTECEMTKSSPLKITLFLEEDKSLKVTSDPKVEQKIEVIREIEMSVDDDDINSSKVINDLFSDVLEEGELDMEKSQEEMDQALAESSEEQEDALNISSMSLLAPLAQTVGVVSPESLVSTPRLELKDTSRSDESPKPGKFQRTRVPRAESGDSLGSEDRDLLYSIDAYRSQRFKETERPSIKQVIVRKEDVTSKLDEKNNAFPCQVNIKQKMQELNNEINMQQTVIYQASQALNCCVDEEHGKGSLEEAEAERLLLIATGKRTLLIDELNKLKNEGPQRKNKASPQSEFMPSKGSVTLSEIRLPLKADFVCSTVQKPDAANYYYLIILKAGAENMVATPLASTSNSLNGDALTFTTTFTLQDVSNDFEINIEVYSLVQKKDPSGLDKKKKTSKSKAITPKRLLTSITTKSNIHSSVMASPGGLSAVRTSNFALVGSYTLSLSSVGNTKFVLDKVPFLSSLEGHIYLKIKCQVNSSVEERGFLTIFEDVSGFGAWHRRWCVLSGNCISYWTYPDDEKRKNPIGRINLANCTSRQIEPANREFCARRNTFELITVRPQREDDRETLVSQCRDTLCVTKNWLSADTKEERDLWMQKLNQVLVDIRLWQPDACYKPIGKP
UniProt P42330, sequence (P42330 whole entry, looked up): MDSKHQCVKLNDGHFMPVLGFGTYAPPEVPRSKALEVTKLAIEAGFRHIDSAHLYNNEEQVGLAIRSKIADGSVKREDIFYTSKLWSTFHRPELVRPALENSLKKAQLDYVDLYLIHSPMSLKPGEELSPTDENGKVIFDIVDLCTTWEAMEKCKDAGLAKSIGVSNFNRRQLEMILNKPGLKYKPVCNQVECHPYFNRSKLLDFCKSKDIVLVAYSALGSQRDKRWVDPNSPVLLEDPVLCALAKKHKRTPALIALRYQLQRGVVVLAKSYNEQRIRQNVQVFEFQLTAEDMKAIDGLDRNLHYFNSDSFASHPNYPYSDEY
UniProt P53396, sequence (P53396 whole entry, looked up): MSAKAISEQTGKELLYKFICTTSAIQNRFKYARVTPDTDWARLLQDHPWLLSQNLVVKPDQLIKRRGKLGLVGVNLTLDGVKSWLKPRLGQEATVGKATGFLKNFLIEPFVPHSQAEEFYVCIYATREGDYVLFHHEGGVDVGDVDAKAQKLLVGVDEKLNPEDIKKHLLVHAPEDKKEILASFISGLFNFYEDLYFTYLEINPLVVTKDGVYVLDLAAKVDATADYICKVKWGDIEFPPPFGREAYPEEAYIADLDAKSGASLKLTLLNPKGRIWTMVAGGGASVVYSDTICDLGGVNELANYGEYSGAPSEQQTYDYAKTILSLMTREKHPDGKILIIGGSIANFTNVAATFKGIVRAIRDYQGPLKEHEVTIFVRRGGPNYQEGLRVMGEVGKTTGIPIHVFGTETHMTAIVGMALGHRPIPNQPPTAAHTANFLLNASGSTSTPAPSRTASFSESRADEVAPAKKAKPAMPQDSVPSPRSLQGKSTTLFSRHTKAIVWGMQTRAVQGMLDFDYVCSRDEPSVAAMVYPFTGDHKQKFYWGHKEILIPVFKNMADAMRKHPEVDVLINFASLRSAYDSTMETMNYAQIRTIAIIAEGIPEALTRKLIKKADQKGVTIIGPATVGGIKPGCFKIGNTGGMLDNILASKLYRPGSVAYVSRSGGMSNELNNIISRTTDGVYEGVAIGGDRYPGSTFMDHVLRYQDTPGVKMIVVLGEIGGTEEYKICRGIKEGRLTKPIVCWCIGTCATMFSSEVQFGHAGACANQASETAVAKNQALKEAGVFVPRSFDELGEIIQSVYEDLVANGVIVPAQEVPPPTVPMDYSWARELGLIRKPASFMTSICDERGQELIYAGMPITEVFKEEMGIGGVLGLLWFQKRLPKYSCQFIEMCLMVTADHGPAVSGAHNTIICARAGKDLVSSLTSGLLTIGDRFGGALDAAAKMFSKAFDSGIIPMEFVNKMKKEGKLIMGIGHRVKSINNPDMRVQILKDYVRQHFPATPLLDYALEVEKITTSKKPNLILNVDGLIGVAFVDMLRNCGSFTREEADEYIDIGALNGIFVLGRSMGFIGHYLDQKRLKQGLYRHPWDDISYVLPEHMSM
UniProt Q13155, sequence (Q13155 whole entry, looked up): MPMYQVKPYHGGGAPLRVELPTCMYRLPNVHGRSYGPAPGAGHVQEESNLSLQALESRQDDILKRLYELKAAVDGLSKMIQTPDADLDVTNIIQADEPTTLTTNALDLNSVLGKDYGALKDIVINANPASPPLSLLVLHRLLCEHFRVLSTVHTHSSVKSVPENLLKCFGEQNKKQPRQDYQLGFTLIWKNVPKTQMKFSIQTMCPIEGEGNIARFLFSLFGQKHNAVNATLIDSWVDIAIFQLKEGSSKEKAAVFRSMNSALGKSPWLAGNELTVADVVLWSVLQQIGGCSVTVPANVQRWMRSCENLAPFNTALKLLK
UniProt O60488, sequence (O60488 whole entry, looked up): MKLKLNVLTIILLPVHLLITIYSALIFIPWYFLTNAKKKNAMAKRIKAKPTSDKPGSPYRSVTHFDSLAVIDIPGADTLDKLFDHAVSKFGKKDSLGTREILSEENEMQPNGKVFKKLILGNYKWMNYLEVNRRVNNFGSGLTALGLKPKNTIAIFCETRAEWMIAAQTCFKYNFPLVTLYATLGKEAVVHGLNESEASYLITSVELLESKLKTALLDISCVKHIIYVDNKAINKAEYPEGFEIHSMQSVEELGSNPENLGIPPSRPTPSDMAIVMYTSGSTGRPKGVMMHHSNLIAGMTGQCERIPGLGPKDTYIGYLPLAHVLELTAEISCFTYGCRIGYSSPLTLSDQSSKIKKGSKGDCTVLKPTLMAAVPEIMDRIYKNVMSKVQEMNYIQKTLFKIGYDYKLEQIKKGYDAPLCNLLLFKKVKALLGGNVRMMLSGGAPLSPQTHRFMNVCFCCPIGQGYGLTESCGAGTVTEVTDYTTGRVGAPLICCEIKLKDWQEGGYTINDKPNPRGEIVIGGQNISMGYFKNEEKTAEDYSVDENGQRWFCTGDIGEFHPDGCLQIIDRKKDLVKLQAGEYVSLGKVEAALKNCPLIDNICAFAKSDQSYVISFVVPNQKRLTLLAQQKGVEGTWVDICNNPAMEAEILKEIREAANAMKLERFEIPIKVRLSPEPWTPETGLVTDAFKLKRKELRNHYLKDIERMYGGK
UniProt Q9UHB7, sequence (Q9UHB7 whole entry, looked up): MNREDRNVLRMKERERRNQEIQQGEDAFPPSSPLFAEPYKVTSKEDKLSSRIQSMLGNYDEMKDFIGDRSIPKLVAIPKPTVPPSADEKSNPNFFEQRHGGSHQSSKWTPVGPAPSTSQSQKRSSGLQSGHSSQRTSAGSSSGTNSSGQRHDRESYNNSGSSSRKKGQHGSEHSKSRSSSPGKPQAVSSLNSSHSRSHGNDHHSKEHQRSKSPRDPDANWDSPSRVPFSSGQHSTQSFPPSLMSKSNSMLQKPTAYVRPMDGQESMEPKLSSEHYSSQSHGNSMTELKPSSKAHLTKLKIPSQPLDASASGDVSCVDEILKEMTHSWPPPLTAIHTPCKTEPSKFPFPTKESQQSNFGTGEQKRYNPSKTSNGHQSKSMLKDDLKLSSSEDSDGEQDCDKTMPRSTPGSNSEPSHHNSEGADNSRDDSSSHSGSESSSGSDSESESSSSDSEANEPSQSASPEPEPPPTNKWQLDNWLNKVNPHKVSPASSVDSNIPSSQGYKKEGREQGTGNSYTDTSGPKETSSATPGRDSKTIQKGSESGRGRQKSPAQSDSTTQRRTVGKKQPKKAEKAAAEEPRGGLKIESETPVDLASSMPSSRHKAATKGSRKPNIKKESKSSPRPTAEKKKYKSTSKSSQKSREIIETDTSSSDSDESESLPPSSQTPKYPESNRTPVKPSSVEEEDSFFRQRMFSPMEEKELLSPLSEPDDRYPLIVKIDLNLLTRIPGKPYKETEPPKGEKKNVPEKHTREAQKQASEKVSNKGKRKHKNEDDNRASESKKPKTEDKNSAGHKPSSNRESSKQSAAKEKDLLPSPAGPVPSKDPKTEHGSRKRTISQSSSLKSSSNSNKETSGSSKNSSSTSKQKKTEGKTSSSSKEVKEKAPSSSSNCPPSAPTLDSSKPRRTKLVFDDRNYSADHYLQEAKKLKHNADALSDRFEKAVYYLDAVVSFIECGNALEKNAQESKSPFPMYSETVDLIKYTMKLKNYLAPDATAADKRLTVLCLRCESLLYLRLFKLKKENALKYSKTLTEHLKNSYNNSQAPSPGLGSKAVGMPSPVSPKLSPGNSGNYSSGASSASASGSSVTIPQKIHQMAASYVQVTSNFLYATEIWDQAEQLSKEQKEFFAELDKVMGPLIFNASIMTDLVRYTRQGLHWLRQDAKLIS
UniProt P40616, sequence (P40616 whole entry, looked up): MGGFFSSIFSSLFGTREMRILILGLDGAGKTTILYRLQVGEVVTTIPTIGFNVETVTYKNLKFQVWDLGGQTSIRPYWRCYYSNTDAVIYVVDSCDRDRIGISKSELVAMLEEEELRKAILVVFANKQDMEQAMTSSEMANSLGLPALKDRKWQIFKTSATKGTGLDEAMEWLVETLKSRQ

log2 fold change, inactive:
APAF1 (UniProt O14727) -0.174
ASCC2 (UniProt Q9H1I8) -0.105
AP1G2 (UniProt O75843) -0.099
ANLN (UniProt Q9NQW6) -0.196
ABCD3 (UniProt P28288) 0.1
ACLY (UniProt P53396) 0.078
AKT2 (UniProt P31751) -0.061
AIMP2 (UniProt Q13155) -0.11
ACIN1 isoform 5 (UniProt Q9UKV3) 0.039
ANP32E (UniProt Q9BTT0) 0.079
ACADS (UniProt P16219) -0.003
ANXA2 isoform 2 (UniProt P07355) 0.013
AMDHD2 isoform 3 (UniProt Q9Y303) 0
ACSL4 (UniProt O60488) -0.06
AKR1C3 (UniProt P42330) 0.073
ANP32A (UniProt P39687) 0.027
AFF4 (UniProt Q9UHB7) -0.086
ARL1 (UniProt P40616) -0.025
ARHGAP25 isoform 4 (UniProt P42331) -0.122
AK4 (UniProt P27144) 0.036
AIFM2 (UniProt Q9BRQ8) 0.044
AK1 (UniProt P00568) 0.009
ABI1 isoform 9 (UniProt Q8IZP0) 0.053
